Structures are written as SMILES. Screen size: about 370,000 compounds; about 6,800 (1.8%) were called active.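 The calls were made as follows: active = activation above a cutoff set at the mean of all screened compounds plus 3 SD (cut at about 10% in these data); inactive = the rest.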 This excerpt belongs to a sample that is enriched for actives.

For this assay, the system named is Nuclear hormone receptor DAF-12 (Heterodera glycines), GAL4 fusion. The assay is described as follows: H. glycines DAF-12 receptor agonists, primary screen, cell-based, luminescence, HEK293, GAL4 fusion, UAS-luciferase (AID 687014).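 Also: 0% = DMSO wells and 100% = sodium butyrate wells.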 As to conditions: HEK293 GAL4-hgDAF12 UAS-luciferase reporter, agonist luminescence; at 6.8 µM; hits give high values.
With `Cc1cc(C)c2c(c1)NP(=S)(c1ccccc1)N2` (stereo not given), the activation is 13.1% (active). Under `COc1ccc2c(c1)NP(=S)(c1ccccc1)N2` (stereo not given) stands 23.2% (active). As to `CC[N+](CC)(CC)CCCCCCCCCC[N+](CC)(CC)CC`, the activation is 0.44% (inactive). Under `O=C(N/N=C/c1c(O)n(Cc2ccccc2)c(=O)[nH]c1=O)c1ccccc1` stands 16% (active); under `CC(C)(C)c1ccc(OC(=O)N2CCCCC2)cc1`, 14.4% (active).

Regarding `O=c1[nH]c(=O)n(CCc2ccccc2)c(O)c1/C=N/N1CCOCC1`, the activation is 0.56% (inactive). Then `CCN(CC)C(=O)[C@@H]1C=C2c3cccc4[nH]c(Br)c(c34)C[C@H]2N(C)C1`, with -1.1% (inactive). Under `O=c1[nH]c(=S)n(C2CC2)c(O)c1/C=N/N1CCOCC1` stands -1.58% (inactive); under `O=S(=O)(c1ccccc1)N1CCC2CCNC2C1` (stereo not given), 1.08% (inactive). With `CS(=O)(=O)N1CCC2CCNC2C1` (stereo not given), the activation is -2.06% (inactive).

On to `COP(=O)(Sc1ccccc1)C(Cc1ccccc1)NC(=O)OCc1ccccc1` (stereo not given), for which the activation is 1.8% (inactive).

With `CO[C@H]([C@H](C)/C=C/N(C)C=O)[C@@H](C)C(=O)CC[C@H](C)[C@H](O)[C@H](C)[C@H]1OC(=O)/C=C/C(C)=C/[C@H](O)[C@H](OC)C[C@@H]2C=CC[C@@H](C[C@H](OC)[C@@]3(CO3)[C@@H](OC)C[C@@H](OC)[C@@H]1C)O2`, the activation is -9.43% (inactive). Under `Cc1ccccc1CCC[C@@H](CC1CCCCC1)CN(C)C(=O)Oc1ccccc1` stands 0.88% (inactive); under `O=C(Nc1cccc(OC(=O)N2CCCCC2)c1)N1CCOCC1`, -0.57% (inactive); under `O=C(N/N=C/c1c(O)n(C2CC2)c(=S)[nH]c1=O)c1ccccc1`, 11.8% (active). As to `CCCC[N+]1(C)C2CC(OC(=O)C(CO)c3ccccc3)CC1C1OC12` (stereo not given), the activation was -2.54% (inactive). Under `Clc1ccc([C@@H]2CC3CCC2N3)cn1` (stereo not given in full) stands 1.87% (inactive); under `CCC(C)NC1(c2ccccc2)CCCCC1` (stereo not given), 1.32% (inactive); under `O=c1[nH]c(=O)n(Cc2ccccc2)c(O)c1/C=N/Nc1c(F)c(F)c(F)c(F)c1F`, -0.57% (inactive). Take `Brc1ccc2c(c1)CNCc1cnnn1-2`: the activation was 0.9% (inactive).

For `COc1cc(C(c2c(O)c3ccccc3oc2=O)c2c(C)n(C)n(-c3ccccc3)c2=O)ccc1O` (stereo not given), the activation is 2.01% (inactive).

As for `c1ccc2sc(C3CCCNC3)nc2c1` (stereo not given), the activation is 11.6% (active). As to `O=C(N/N=C/c1c(O)n(C2CC2)c(=S)[nH]c1=O)c1ccccc1Cl`, the activation is 2.67% (inactive). Under `c1ccc2sc(N3CCNCC3)nc2c1` stands 5.89% (inactive).

Turning to `COc1cc(OC)cc(C(=O)NCCN2CCC3(CC2)C(=O)NCN3c2ccccc2)c1`, the activation is -1.03% (inactive). On to `NC(=O)Nc1cccc(C(F)(F)F)c1`, for which the activation was 1.53% (inactive). Regarding `COc1ccc2c(c1)[C@@]13CCCCC1[C@@H](C2)NCC3` (stereo not given in full), the activation is 4.73% (inactive). Then `CN1CCN(C(=O)COc2ccc(C(C)(C)C)cc2Br)CC1`, with 1.63% (inactive).

With `CN(C)CC1CCCCC1=O` (stereo not given), the activation is 1.62% (inactive). As for `Cc1cc(N2CCNC[C@@H]2C)ccc1N1CC[C@H](O)C1`, the activation is 0.8% (inactive).

For the origin of these results see PubChem BioAssay AID687014 (The Scripps Research Institute Molecular Screening Center, 2013).
